# This is a sample that favours compounds with a hit; in the whole collection about 0.84% have one here.
# S1P3 antagonist = S1P3 receptor antagonists, primary screen, cell-based; Sphingosine 1-phosphate receptor 3 (Homo sapiens), Q99500; CHO S1P3 NFAT-BLA reporter, FRET fluorescence, antagonist mode; inhibition, % at 4.98 µM; 0.27% of 170,000 active;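 active = inhibition above the plate cutoff, the mean inhibition of test wells on that plate plus 3 SD, cut at about 28% in these data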;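 note: cells challenged with S1P at its EC80 of 0.8 µM; blue over green emission ratio from cleaved BLA substrate after 4 h stimulation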
# Target sequence (Q99500 whole entry, looked up): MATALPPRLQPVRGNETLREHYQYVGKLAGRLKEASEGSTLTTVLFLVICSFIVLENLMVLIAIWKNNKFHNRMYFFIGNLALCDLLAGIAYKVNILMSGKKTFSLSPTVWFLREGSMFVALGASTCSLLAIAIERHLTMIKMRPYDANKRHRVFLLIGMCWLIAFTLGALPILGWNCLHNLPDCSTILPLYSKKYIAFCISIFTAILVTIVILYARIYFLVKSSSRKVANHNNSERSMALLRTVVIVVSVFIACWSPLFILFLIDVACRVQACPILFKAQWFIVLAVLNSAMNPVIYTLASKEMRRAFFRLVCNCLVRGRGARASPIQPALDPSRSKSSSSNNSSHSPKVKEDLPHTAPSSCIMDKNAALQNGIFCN
# DTT redox prof = compounds producing H2O2 with reducing agent – biochemical, NIH compound library profiling, artefact control for MLSCN library redox annotation, primary screen. activation, % at 10 µM. 0.03% of 200,000 active. AID 878, 2007. DTT-dependent redox cycling H2O2, phenol red/HRP absorbance; 100% = 100 µM peroxide control, 0% = buffer;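 active = activation of at least 50% relative to the plate's high and low controls in the primary single-dose screen; inactive = activation below 50%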;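 note: compound incubated with DTT at 0.8 mM final as the reducing agent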
# p97 inhibitor = inhibitors of human p97 ATPase, primary screen, biochemical; inhibition, % at 8 µM; AID 1481, 2009; Transitional endoplasmic reticulum ATPase (Homo sapiens), P55072; recombinant p97 ATPase, Kinase-Glo ATP luminescence, 3 h; 0.42% of 220,000 active; in the data active = inhibition above about 15%
# Tb hexokinase = Trypanosoma brucei hexokinase 1 inhibitors, primary screen, biochemical, G6PDH-coupled NADH absorbance, MLSCN library. hexokinase 1 [Trypanosoma brucei]. recombinant TbHK1, G6PDH-coupled NADH A340. inhibition, % at 10 µM. 0.11% of 220,000 active. AID 1430, 2008;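 active = inhibition of 50% or more in the single-dose primary screen; inactive = inhibition below 50%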
# G6PDH counter = L. mesenteroides G6PDH inhibitors, counter-screen for G6PDH-coupled screening assays, biochemical, Leuconostoc mesenteroides enzyme | glucose-6-phosphate dehydrogenase [Leuconostoc mesenteroides] | 0.12% of 200,000 active | Purified L. mesenteroides G6PDH, diaphorase/resazurin coupled fluorescence, 45 min | inhibition, % at 5 µM; in the data active = inhibition above about 50%
# p97 inh conf = p97 ATPase inhibitors, retest, confirmation, biochemical; 44% of 760 active; AID 1517, 2009; recombinant p97 ATPase, Kinase-Glo ATP luminescence; inhibition, % at 8 µM; shares compounds with p97 inhibitor;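 active = percent inhibition of p97 ATPase above a set limit, the primary screen's mean plus 3 SD, cut at about 15% in these data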
# Numbers stand for hits; i = inactive; nt = no result given.
SMILES,S1P3 antagonist,DTT redox prof,p97 inhibitor,Tb hexokinase,G6PDH counter,p97 inh conf
O=C(NN1C(=O)/C(=C/C=C/c2ccco2)SC1=S)c1ccncc1,i,nt,40.4,i,nt,i
O=c1c(CN2CCN(c3cccc(Cl)c3)CC2)coc2c(Cl)cc(Cl)cc12,nt,i,i,i,i,nt
Cc1nn(-c2cccc(Cl)c2)c2c1C(c1cccnc1)C(C#N)=C(N)O2 (configuration not stated),i,i,16.3,i,i,i
CC(C)C(C(=O)O)N1C(=O)/C(=C/C=C/c2ccco2)SC1=S (configuration not stated),nt,i,19.0,i,i,i
CCCOc1ccc(NC(=O)C2CC(=O)N3CCCN=C3S2)cc1 (configuration not stated),i,i,i,i,i,nt
COc1cc(/C=C2\C(=O)N(c3ccccc3)N=C2C)ccc1Oc1ccc([N+](=O)[O-])cc1[N+](=O)[O-],i,i,17.6,i,i,i
C/C(=N\Nc1ccc([N+](=O)[O-])cc1)c1ccc(C#N)cc1,i,nt,i,i,nt,nt
CC(C)(C)c1ccc(OCC(=O)N2CCN(C=O)CC2)cc1,nt,i,i,i,i,nt
CCC(=O)NC(c1ccc(C)cc1)c1cc([N+](=O)[O-])c2cccnc2c1O (configuration not stated),i,i,i,i,i,nt
c1cc2c3c(cccc3c1)C(N1CCCCCC1)=N2,nt,i,i,i,i,nt
O=C(N/N=C/c1cccs1)c1cc(-c2ccc3ccccc3c2)n[nH]1,nt,i,i,i,i,nt
O=C(Nc1ccc(-c2nc3ccccc3[nH]2)cc1)c1c(F)c(F)c(F)c(F)c1F,i,i,i,i,i,nt
Cc1ccccc1NNC(=O)C(=O)NNc1ccccc1C,i,nt,i,i,nt,nt
Cc1cc(=O)n2[nH]c(-c3ccsc3-n3c(C)ccc3C)cc2n1,i,nt,23.2,i,nt,i
CCOC(=O)CCc1c(C)c(C#N)c2nc3ccccc3n2c1-n1ccnc1C,nt,i,i,i,i,nt
CCC(C)C(NC(=O)C1CCC(C)CC1)C(=O)Nc1ccc(OC)cc1OC (configuration not stated),i,i,i,i,i,nt
O=C1NN(c2ccc(F)c(Cl)c2)C(=O)/C1=C\c1cccc(OC(=O)c2cccs2)c1,nt,i,16.3,i,i,i
COc1cc(/C=C/c2ccc3c(Br)cc(Br)c(O)c3n2)ccc1O,i,nt,18.2,i,nt,15.2
CCc1cccc(NC(=O)C2CCCN(S(=O)(=O)c3c(C)[nH]c(=O)[nH]c3=O)C2)c1 (configuration not stated),nt,i,23.3,i,i,i
Cc1ccccc1C(=O)NC(=S)NC1CCSC1=O (configuration not stated),i,i,i,i,i,nt
COc1ccc(-n2c(=O)[nH]c3cc(C(=O)NCCc4ccc(Cl)cc4)ccc3c2=O)cc1OC,i,i,i,i,i,nt
C#CCOCCOCCOCCNc1nc(N2CCN(C(=O)[C@H](Cc3ccc(O)cc3)n3cc([C@@H](N)CC(C)C)nn3)CC2)nc(N2CCN(C(=O)[C@H](Cc3cc4ccccc4[nH]3)n3cc([C@@H](N)CC(C)C)nn3)CC2)n1,i,i,20.2,i,i,i
O=[n+]1c2c(n([O-])c3ccccc31)CCCC2,nt,i,14.9,i,i,i
Cc1ccc(-n2nc(C)c3c2OC(N)=C(C#N)C3c2ccc(F)cc2)cc1 (configuration not stated),i,i,19.7,i,i,i
O=S(=O)(/N=C(/Sc1ccccc1)c1ccccc1)c1ccccc1,nt,i,i,i,i,nt
SMILES,S1P3 antagonist,DTT redox prof,p97 inhibitor,Tb hexokinase,G6PDH counter,p97 inh conf
Cn1cccc1/C=C1\SC(=Nc2ccc(O)cc2)NC1=O,i,nt,16.5,i,nt,23.0
Oc1ccc(N=Cc2ccc(O)c(O)c2)cc1,i,i,21.2,i,57.5,i
COc1ccc2c(c1)c(/C=N/Nc1nc3ccccc3[nH]1)c(C)n2C,i,nt,32.7,i,nt,i
COc1ccc2c(c1)Cc1sc(NC(=O)c3ccccc3)nc1-2,nt,i,18.4,i,i,i
Cc1nc2cc(-c3ccsc3-n3c(C)ccc3C)[nH]n2c(=O)c1Cl,nt,i,29.8,i,i,i
Cc1ccc(-c2nnn3c2nc(Cl)c2ccccc23)cc1,i,i,16.7,i,i,i
Cc1cc(C)c2nc(NC(=O)c3cc(C)on3)sc2c1,nt,i,i,i,i,nt
COc1ccc(C(=O)Nc2cccnc2Sc2ccc(Cl)cc2)cc1,i,nt,i,i,nt,nt
O=C(O)CCc1nc(-c2ccc(Cl)cc2)no1,i,i,19.9,i,i,i
Cn1cc([N+](=O)[O-])c(C(=O)Nc2nccs2)n1,i,i,17.4,i,i,i
CCc1ccccc1NC(=O)COc1ccc2oc(-c3ccc(OC)cc3)cc(=O)c2c1,i,i,i,i,i,nt
Cc1ccc(N2C(=O)N(CC(=O)c3cc(C)ccc3C)C(=O)C2C)cc1 (configuration not stated),i,i,i,i,i,nt
COc1ccc(NC(=O)c2cc(-c3ccco3)nc3ccccc23)cc1S(=O)(=O)N1CCOCC1,i,nt,i,i,nt,nt
CC(C)(C)N1C(=O)Cc2c1nc(N)c1c(N)nc(N3CCCCC3CO)c(C#N)c21 (configuration not stated),i,i,27.7,i,i,35.5
O=C(CSc1ccsc1[N+](=O)[O-])N1CCN(c2ccccn2)CC1,i,i,18.0,i,i,i
Cc1ccc(C(C(=O)NCc2ccco2)N(C(=O)Cn2nnc3ccccc32)c2ccccc2)o1 (configuration not stated),i,i,16.3,i,i,i
CC1=NN(c2ccccc2)C(=O)/C1=C\c1ccc(Oc2ccc([N+](=O)[O-])cc2[N+](=O)[O-])cc1,i,i,23.1,i,i,i
Cc1ccn(CCSCC(=O)O)n1,i,i,i,i,i,nt
CCCC(C(=O)NC1CCCC1)N(CCCN1CCOCC1)C(=O)c1snc(C(N)=O)c1N (configuration not stated),i,i,16.0,i,i,i
COc1cccc(CC(=S)N2CCOCC2)c1,i,i,15.7,i,i,i
O=[n+]1c2c(n([O-])c3cc(Br)ccc31)CCCC2,i,i,i,i,i,nt
O=C(NN1C(=O)/C(=C/C=C/c2ccccc2)SC1=S)c1ccncc1,i,i,i,i,i,nt
COc1ccc2c(c1)O[C@H](c1ccc3c(c1)OCO3)[C@@H](OC(=O)Nc1cc(OC)c(OC)c(OC)c1)C2=O,i,i,i,i,i,nt
